How the values were obtained:
Experiment in all cases: log2 ratio of Biotin-Ahx-Ub-VS probe labelling (fragment/DMSO); higher = less target engagement (more negative = stronger competition), active = hit call of the paper (q ≤ 0.05, log2 ratio ≤ -1)
Conditions in all cases: compound concentration: 200 uM; treatment time: 3 h
USP34 = USP34 (UniProt Q70CQ2)
Outline: (§1)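 Triplicate samples of HEK293T lysate, 495 µg each, received fragment at 200 µM or vehicle for 3 h, followed by Biotin-Ahx-Ub-VS (0.5 µM final) for 1 h. After NeutrAvidin enrichment of labelled DUBs and LysC/trypsin digestion, peptides were run by diaPASEF LC-MS/MS. The values are average log2 fragment/vehicle ratios from global-median-normalised Spectronaut label-free quantities, tested by unpaired t-test on proteins having ≥2 unique peptides.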

USP36 = target: T1, USP36 (UniProt Q9P275)
T1 sequence (whole entry): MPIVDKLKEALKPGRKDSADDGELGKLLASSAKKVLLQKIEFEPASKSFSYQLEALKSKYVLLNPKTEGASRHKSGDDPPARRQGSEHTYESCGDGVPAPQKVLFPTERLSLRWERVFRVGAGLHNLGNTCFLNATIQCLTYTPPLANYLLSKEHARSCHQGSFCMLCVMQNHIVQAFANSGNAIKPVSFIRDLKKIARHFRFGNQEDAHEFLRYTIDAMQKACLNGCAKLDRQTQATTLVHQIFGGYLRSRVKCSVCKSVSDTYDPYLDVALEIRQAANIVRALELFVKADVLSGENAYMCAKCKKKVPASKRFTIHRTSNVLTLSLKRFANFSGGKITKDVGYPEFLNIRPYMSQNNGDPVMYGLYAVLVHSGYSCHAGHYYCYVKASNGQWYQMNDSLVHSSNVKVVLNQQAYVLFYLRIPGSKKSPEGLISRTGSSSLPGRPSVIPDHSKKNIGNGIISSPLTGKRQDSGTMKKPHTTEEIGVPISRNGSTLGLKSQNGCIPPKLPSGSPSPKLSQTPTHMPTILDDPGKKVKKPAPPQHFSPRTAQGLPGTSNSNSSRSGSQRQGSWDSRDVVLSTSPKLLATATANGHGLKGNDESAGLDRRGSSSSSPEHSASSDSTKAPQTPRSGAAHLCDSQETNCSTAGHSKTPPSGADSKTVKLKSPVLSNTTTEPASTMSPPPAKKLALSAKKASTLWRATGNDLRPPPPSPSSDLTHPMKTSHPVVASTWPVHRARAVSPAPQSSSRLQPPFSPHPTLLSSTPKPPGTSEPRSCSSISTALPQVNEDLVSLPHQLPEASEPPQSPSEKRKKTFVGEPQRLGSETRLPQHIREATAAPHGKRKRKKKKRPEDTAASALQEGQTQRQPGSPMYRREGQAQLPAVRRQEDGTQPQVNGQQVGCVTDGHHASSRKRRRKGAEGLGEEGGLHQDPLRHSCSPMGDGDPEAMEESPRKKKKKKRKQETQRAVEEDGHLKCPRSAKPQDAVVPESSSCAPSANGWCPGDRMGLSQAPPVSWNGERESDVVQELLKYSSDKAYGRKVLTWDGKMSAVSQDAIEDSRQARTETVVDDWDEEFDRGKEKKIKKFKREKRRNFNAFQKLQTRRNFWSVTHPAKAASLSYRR
Outline: as §1

USP38 = target: T2, USP38 (UniProt Q8NB14)
T2 sequence (whole entry): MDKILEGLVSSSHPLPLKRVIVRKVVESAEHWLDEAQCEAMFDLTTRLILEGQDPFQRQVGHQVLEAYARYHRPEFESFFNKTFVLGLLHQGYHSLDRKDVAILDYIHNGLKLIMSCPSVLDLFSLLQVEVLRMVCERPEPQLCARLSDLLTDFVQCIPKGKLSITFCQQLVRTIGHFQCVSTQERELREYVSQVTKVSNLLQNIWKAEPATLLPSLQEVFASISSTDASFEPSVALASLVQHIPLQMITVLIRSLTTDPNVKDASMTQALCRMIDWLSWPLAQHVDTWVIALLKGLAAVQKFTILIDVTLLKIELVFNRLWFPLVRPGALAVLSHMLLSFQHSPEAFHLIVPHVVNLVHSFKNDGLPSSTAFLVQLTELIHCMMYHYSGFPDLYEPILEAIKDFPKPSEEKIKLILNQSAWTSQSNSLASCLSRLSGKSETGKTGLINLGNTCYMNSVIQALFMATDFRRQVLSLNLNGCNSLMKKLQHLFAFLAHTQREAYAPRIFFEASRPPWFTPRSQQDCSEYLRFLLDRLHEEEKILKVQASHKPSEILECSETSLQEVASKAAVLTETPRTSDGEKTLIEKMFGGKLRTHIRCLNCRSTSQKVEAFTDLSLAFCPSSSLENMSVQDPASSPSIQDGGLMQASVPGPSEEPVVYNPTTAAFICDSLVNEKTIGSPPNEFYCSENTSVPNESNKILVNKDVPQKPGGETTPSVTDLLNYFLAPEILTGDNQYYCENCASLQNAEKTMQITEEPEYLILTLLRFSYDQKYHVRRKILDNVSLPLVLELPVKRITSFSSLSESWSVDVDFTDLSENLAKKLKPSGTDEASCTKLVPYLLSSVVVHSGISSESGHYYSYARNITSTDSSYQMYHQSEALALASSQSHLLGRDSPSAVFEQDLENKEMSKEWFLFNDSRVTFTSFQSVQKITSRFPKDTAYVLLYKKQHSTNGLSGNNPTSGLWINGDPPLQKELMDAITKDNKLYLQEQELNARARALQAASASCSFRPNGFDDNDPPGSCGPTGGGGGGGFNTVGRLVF
Outline: as §1

USP39 = target: T3, USP39 (UniProt Q53GS9)
T3 sequence (whole entry): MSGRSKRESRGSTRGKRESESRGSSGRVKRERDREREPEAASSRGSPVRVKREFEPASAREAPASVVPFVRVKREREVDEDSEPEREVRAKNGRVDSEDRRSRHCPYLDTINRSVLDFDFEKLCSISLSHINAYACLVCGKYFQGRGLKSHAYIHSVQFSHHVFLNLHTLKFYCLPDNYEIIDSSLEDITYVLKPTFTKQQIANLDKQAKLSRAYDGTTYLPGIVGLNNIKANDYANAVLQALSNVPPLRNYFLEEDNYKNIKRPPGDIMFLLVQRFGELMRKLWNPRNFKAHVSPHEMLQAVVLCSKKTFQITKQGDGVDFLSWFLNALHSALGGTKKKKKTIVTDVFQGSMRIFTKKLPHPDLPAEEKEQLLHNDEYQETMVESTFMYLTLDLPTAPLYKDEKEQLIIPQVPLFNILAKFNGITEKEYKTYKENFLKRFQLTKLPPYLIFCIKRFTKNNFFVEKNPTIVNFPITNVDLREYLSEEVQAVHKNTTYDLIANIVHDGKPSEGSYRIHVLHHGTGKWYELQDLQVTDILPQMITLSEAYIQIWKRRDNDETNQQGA
Outline: as §1

USP4 = target: T4, USP4 (UniProt Q13107)
T4 sequence (whole entry): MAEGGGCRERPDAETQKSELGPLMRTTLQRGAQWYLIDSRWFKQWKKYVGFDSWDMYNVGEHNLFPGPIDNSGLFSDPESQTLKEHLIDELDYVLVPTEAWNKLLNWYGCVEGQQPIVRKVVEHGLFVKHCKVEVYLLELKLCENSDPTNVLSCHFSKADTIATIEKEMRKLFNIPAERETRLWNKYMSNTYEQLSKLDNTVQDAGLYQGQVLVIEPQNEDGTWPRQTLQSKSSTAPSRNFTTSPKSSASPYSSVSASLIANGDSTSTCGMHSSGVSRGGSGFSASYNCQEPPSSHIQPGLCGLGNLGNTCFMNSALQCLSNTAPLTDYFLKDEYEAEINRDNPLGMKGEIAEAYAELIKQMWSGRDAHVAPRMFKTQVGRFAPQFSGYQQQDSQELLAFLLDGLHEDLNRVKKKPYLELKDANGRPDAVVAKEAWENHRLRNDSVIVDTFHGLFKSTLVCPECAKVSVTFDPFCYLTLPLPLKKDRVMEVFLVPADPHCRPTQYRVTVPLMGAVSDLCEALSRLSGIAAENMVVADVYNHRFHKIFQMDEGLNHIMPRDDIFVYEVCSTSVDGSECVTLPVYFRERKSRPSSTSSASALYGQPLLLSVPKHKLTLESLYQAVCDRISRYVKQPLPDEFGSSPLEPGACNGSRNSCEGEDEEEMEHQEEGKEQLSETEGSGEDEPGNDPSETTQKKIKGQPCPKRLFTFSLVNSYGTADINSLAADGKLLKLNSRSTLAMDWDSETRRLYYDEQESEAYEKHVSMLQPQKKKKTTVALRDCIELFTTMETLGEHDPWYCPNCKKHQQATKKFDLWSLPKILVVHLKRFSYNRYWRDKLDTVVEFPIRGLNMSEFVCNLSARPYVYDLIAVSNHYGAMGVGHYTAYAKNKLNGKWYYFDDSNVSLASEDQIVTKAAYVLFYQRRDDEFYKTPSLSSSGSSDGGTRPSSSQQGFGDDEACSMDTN
Outline: as §1

Measured: log2 ratio of Biotin-Ahx-Ub-VS probe labelling

Chain of USP34 (Q70CQ2 whole entry, the tested form may be a part): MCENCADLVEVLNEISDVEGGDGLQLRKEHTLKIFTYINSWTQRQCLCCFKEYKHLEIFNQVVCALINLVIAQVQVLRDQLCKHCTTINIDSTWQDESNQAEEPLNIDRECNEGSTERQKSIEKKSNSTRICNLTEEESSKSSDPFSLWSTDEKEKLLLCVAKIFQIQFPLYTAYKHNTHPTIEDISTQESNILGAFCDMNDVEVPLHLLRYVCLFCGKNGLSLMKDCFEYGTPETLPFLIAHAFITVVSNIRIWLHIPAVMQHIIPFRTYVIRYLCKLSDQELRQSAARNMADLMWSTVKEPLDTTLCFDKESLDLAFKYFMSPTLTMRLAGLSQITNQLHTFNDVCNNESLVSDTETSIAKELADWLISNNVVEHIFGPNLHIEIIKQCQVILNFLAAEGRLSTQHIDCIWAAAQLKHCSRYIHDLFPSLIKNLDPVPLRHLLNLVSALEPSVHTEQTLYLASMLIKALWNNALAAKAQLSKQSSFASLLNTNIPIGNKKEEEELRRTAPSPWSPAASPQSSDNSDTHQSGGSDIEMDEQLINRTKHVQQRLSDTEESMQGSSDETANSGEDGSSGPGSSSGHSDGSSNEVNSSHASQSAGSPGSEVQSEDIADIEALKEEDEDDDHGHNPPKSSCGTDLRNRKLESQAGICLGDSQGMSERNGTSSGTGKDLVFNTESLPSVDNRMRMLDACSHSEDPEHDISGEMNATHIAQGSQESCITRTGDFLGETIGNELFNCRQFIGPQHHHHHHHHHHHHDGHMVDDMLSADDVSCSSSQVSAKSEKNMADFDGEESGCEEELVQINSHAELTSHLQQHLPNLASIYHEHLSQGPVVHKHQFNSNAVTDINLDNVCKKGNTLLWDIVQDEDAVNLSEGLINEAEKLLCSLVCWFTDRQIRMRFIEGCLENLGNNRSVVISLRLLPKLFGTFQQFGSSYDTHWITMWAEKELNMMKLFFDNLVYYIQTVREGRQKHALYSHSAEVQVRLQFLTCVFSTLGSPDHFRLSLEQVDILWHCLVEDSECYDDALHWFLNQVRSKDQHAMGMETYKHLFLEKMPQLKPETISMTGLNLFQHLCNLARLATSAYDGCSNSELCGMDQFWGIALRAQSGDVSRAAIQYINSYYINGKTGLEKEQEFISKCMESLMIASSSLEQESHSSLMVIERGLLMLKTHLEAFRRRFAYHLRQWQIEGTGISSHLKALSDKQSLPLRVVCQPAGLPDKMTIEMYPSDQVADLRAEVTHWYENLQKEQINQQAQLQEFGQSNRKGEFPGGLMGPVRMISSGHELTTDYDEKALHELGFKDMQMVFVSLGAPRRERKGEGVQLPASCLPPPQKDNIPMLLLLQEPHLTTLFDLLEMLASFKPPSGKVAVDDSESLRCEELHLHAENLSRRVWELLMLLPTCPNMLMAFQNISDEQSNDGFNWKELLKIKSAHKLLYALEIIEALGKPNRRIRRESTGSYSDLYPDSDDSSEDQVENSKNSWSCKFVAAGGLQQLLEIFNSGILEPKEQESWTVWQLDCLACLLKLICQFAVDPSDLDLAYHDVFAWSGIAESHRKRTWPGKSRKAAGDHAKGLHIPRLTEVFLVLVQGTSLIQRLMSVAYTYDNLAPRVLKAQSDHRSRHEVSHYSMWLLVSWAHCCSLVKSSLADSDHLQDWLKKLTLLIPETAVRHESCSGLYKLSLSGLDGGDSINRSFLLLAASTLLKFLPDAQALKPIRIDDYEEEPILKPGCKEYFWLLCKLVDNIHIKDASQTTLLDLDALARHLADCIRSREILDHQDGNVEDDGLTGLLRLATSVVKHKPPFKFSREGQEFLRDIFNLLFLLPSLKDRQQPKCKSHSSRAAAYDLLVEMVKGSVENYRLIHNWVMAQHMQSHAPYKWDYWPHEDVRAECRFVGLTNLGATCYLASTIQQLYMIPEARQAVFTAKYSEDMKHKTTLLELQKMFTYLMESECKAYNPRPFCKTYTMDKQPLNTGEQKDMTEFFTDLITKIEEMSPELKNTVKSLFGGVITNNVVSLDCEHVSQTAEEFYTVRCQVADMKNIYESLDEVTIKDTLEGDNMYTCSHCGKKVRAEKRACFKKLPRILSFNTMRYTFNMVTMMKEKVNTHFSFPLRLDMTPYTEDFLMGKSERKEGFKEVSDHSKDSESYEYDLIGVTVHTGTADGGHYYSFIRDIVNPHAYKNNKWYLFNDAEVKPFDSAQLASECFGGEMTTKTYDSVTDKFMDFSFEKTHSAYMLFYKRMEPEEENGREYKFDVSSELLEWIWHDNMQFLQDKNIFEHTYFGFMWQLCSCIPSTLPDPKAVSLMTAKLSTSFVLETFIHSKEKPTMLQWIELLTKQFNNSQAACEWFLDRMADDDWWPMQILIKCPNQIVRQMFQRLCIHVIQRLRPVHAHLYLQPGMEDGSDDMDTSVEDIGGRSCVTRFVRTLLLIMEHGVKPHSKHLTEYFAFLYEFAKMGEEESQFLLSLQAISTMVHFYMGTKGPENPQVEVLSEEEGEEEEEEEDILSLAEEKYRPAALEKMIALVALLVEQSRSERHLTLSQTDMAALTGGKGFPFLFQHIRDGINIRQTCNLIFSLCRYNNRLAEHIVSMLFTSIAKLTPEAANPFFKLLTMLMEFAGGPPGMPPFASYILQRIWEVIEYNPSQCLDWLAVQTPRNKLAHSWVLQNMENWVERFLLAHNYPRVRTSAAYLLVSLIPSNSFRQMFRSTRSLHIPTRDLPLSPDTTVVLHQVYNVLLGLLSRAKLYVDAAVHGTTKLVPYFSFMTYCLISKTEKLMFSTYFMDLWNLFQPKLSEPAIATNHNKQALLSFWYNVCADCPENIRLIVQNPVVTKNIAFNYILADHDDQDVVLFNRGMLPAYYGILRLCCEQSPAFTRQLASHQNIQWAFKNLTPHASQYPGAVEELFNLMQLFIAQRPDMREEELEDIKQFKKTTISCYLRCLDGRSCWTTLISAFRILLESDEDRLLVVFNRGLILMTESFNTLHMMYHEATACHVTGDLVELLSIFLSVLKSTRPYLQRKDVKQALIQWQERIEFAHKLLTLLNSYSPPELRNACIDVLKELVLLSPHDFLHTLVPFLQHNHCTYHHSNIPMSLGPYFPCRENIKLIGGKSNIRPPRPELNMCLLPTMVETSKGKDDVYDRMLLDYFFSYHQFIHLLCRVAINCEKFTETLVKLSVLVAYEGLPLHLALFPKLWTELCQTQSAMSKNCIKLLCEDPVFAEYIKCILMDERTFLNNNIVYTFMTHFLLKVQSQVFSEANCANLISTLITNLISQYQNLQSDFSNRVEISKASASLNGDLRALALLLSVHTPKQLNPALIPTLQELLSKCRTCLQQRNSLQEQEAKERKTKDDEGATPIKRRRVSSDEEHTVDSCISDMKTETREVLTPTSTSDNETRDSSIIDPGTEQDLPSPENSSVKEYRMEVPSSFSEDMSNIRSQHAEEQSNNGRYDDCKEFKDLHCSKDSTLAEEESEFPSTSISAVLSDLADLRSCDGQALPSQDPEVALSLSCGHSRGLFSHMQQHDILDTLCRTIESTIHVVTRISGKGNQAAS

O=C(CCl)Nc1nc(-c2cccs2)cs1
inactive: USP34 -0.754 | USP36 -0.271 | USP38 -0.092 | USP39 0.197 | USP4 -0.0279

Reference: the supplement of paper PMC11732987, “Enantioselective OTUD7B fragment discovery through chemoproteomics screening and high-throughput optimisation” (Communications Chemistry, 2025)
